# Only some compounds are listed: those with a hit (about 2.2% of all), similar ones and a draw of the others.
# EBNA-1 inh: blocks EBNA-1 binding to DNA. EBNA-1 DNA binding, fluorescence polarization. inhibition, % at 14.8 µM. actives 0.34% (n = 300,000). AID 1950; in the data active = inhibition above about 28%
# PolyA inh: inhibitors of polyadenylation in S. cerevisiae; activity score, % at 12 µM; S. cerevisiae SKY197-pL101 polyadenylation reporter, beta-gal luminescence; efflux-impaired pdr1/pdr3 knockout yeast; score 100 = 6 SD above DMSO; actives 0.02% (n = 300,000);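 active = lowest replicate activity score at least 50, where 100 means six control SD above control mean; inconclusive = lowest score under 50 but half or more replicates reach 50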;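 also: yeast exposed to compound for 9 h at 30 °C; higher score means more reporter readthrough which indicates perturbed polyadenylation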
# NLRP3 yeast inh: inhibitors of NALP3 inflammasome in yeast; AID 2825; inhibition, % at 10 µM; Yeast reconstituted NLRP3/ASC/caspase-1, beta-gal luminescence, 24 h; actives 0.39% (n = 330,000);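 active = inhibition of 50% or more; inactive = inhibition below 50%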
# ZTA counter: blocks Epstein-Barr virus ZTA, an EBNA-1 counter-screen. actives 0.15% (n = 320,000). ZTA-DNA binding, fluorescence polarization. inhibition, % at 11 µM. AID 2234; in the data active = inhibition above about 33%
# Target sequence (P03206 whole entry, looked up): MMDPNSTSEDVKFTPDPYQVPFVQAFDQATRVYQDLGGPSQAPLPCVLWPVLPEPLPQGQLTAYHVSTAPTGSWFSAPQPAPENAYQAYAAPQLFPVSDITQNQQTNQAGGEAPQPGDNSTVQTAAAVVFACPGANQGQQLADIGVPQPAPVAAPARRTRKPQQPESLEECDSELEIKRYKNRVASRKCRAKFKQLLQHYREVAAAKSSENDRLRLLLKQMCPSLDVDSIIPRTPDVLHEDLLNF
# dFosB activator: mouse delta FosB homodimer activation; P13346; purified delta FosB, TAMRA-CDK5 oligo fluorescence polarization; percent of positive-control signal above neutral wells; activation, % at 25 µM; actives 0.99% (n = 340,000);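 active = mean activation above about 17%, with every replicate also reaching it, limit read from the data, passing the limit was not always enough; inconclusive = only one of the two conditions met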
# Target sequence (P13346 whole entry, looked up): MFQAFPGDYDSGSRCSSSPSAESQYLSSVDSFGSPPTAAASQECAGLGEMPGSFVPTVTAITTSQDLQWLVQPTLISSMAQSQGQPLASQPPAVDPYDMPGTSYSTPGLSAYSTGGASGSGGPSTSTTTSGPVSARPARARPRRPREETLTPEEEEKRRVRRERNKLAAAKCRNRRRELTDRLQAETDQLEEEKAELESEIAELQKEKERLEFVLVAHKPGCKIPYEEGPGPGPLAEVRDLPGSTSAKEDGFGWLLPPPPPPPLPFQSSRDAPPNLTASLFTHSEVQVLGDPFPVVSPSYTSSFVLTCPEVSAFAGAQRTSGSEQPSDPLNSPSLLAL
# NALP1 inh: blocks the NALP1 inflammasome reconstituted in yeast; S. cerevisiae NALP1/ASC/caspase-1 growth, X-gal OD620, 72 h; inhibition, % at 10 µM; actives 0.61% (n = 280,000); AID 2071; in the data active = inhibition mostly above about 24%, no sharp cut-off; inactive = mostly below about 32%
# ZTA inh confirm: confirmation of Epstein-Barr virus ZTA DNA binding inhibitors; actives 30% (n = 320); AID 2361; shares compounds with ZTA counter; inhibition, % at 11.1 µM; Zta-ZRE DNA binding, fluorescence polarization;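 active = mean inhibition across triplicate runs above the hit threshold derived for the original primary screen, cut at about 33% in these data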
# EBNA1 counter: blocks EBNA-1 DNA binding in ZTA counter-screen. fluorescence polarization. inhibition, % at 14.8 µM. shares compounds with ZTA counter. 320 tested, under 10 active; call rule not given here
# Numbers stand for hits; - = inactive; ? = inconclusive; . = no result shown.
SMILES,EBNA-1 inh,PolyA inh,NLRP3 yeast inh,ZTA counter,dFosB activator,NALP1 inh,ZTA inh confirm,EBNA1 counter
CSc1ccccc1-c1nc(-c2ccncc2)no1,-,-,-,-,-,-,.,.
CCCCN1C(=O)c2ccc(C(=O)NC3(C)CCS(=O)(=O)C3)cc2C1=O (centres undefined),.,.,-,-,-,.,.,.
CC1(C)CC(=O)C=C(c2ccc(-c3ccccc3)cc2)C1,.,.,-,48,-,.,-,-
COc1ccc(COC(=O)Oc2ccc(CNC(C)=O)cc2OC)c([N+](=O)[O-])c1,-,-,-,-,-,.,.,.
CCOc1ccc2c(=O)c(Oc3ccccc3)c(C)oc2c1,-,-,-,139,-,-,-,-
Cc1nc(Nc2cnc(/C=C/c3cc(C(=O)Nc4cccc(C(F)(F)F)c4)ccc3C)cn2)cc(N2CCNCC2)n1,-,?,-,45,.,-,-,-
Cc1ccc(O)c(CNCCNCc2cc(C)ccc2O)c1,-,-,-,46,-,.,-,-
O=c1[nH]c(/C=C/c2ccc(Cl)cc2Cl)c([N+](=O)[O-])c(=O)[nH]1,-,-,-,55,-,-,53,-
O=C1c2ccccc2-c2onc3ccc(NCCCn4ccnc4)c1c23,-,-,-,49,.,-,-,-
CC(C)Cn1c(N)c(C(=O)COC(=O)COc2cccc(C(F)(F)F)c2)c(=O)n(C)c1=O,-,-,-,-,-,-,.,.
O=S(=O)(NCCSc1ccc(Cl)cc1)c1ccc2c(c1)OCCO2,-,-,-,33,-,-,-,-
CN1/C(=C/C=C(C#N)C#N)C(C)(C)c2ccccc21,-,-,-,-,-,-,.,.
COc1ccc(OC)c(N)c1,-,-,-,37,-,-,-,-
CCOc1cc(CNCCN2CCOCC2)ccc1OCc1ccccc1Cl,-,-,-,-,-,-,.,.
CC(=O)c1ccc(NC(=O)C(C)OC(=O)/C=C/c2ccco2)cc1 (centres undefined),.,.,-,.,-,.,.,.
COc1ccc(N2CCN(S(=O)(=O)c3ccc(OC)cc3)CC2)cc1,-,-,-,99,-,-,-,-
CC(=O)NC(CCS(C)(=O)=O)C(=O)Nc1ccc(Cl)c(Cl)c1 (centres undefined),-,-,-,36,-,.,-,-
COc1ccc(-n2c(SCC(=O)Nc3nccs3)nc3sc4c(c3c2=O)CCN(C)C4)cc1,-,-,-,-,-,-,.,.
Cc1ccc(S(=O)(=O)Nc2cccc(S(=O)(=O)Nc3ccccc3C(=O)O)c2)c(C)c1,.,.,-,.,-,.,.,.
COc1ccc(-c2coc3c(CN4CCCCC4)c(O)c(CN4CCCCC4)c(O)c3c2=O)cc1,-,-,-,73,.,-,-,-
COC(=O)CSc1nnc([C@H](Cc2ccccc2)NC(=O)OC(C)(C)C)o1,-,-,-,90,-,-,-,-
Cn1c(SCC(=O)N2CCN(c3ccccc3)CC2)nnc1-c1ccncc1,-,-,-,38,-,-,-,-
COc1cc(CNCCc2c[nH]c3ccccc23)ccc1OCc1ccc(F)cc1,-,-,-,35,-,-,-,-
O=C(COC(=O)c1cc(Br)ccc1O)NNC(=O)c1ccc([N+](=O)[O-])cc1,-,-,-,-,-,.,.,.
O=C(N=C1SC2CS(=O)(=O)CC2N1c1ccc(F)c(Cl)c1)C1CCCO1 (centres undefined),-,-,-,-,-,-,.,.
SMILES,EBNA-1 inh,PolyA inh,NLRP3 yeast inh,ZTA counter,dFosB activator,NALP1 inh,ZTA inh confirm,EBNA1 counter
Cc1ccc(NC(=O)c2ccc(=O)[nH]n2)cc1S(=O)(=O)Nc1ccccc1Cl,.,.,-,-,-,.,.,.
C/C(=N\NC(=S)NCCc1ccccc1)c1ccc(C)cc1,-,-,-,-,-,-,.,.
O=C(CN1C(=O)NC2(CCCC2)C1=O)OCC(=O)c1cccc(Cl)c1,.,.,-,.,-,.,.,.
CCOCCCNC(=O)c1ccc(OC(C)=O)cc1,-,-,-,-,-,-,.,.
O=C(Nc1ccccc1Sc1ccccc1)c1ccccc1F,-,-,-,37,-,.,-,-
COc1ccc(NC(=O)CSc2nc3sc4c(c3c(=O)n2-c2ccc(OC)cc2)CCN(C)C4)cc1,-,-,-,34,?,-,-,-
O=C(NC1CCN(Cc2ccccc2)CC1)c1ccccc1OCc1ccccc1Cl,-,-,-,-,-,-,.,.
Cc1cc(C(=O)N/N=C/c2ccncc2)c(C)o1,-,-,-,-,-,-,.,.
COC(=O)N/N=C/c1cc(N=Nc2ccccc2)ccc1O,-,-,-,-,-,-,.,.
CCCN(CC(=O)Nc1ccccc1OC)C(=O)c1ccc(S(=O)(=O)Nc2ccccc2)cc1,-,-,-,-,-,.,.,.
COc1ccc(N(C(=O)c2ccc(S(=O)(=O)N3CCCC3)cc2)C2C=CS(=O)(=O)C2)cc1 (centres undefined),-,-,-,-,-,-,.,.
CCc1nn(CC(=O)N2CCN(C)CC2)c(=O)c2cccn12,-,-,-,36,-,-,-,-
CCCCC1(C)NC(=O)N(CC(=O)Nc2ccc(S(=O)(=O)N3CCOCC3)cc2)C1=O (centres undefined),-,-,-,47,-,-,-,-
CC1C/C(=C/c2ccncc2)C(=O)/C(=C/c2ccncc2)C1 (centres undefined),-,-,-,43,-,-,48,-
